Test results from the supplement of paper PMC6411743.
± gives the standard deviation of the averaged measurements. The full data set covers some 5,400 targets. This sample favours those with the largest changes.

Compound: Nc1nc2c(ncn2[C@@H]2O[C@H](COP(=O)(O)OP(=O)(O)OP(=O)(O)O)[C@@H](O)[C@H]2O)c(=O)[nH]1 [guanosine triphosphate]
Assay: NP40-soluble protein abundance relative to vehicle (solubility fold change) (ratio); higher = more soluble protein in presence of GTP
How it was run: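 Crude Jurkat lysate, prepared by Dounce homogenisation, was exposed to eight concentrations from 0.1 to 10 mM for 10 min at room temperature and then 3 min at 37 °C. Solubilisation used 0.8% NP40 with benzonase for 60 min at 4 °C, followed by ultracentrifugation and TMT labelling of the supernatant for LC-MS/MS. After vsn normalisation of intensities, each value is the fold change against the detergent-processed vehicle within each replicate, across three independent experiments.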

A0A087WY71|Q96CW1|Q96CW1-2 (UniProt Q96CW1)
NP40-soluble protein abundance (concentration: 0.1mM): 1.09 ± 0.11
NP40-soluble protein abundance (concentration: 0.5mM): 1.12 ± 0.17
NP40-soluble protein abundance (concentration: 1mM): 0.947 ± 0.078
NP40-soluble protein abundance (concentration: 2mM): 1.04 ± 0.16
NP40-soluble protein abundance (concentration: 4mM): 1.04 ± 0.14
NP40-soluble protein abundance (concentration: 6mM): 1.03 ± 0.13
NP40-soluble protein abundance (concentration: 8mM): 0.941 ± 0.023
NP40-soluble protein abundance (concentration: 10mM): 0.95 ± 0.09

A0A087X256|Q2M389 (UniProt Q2M389)
NP40-soluble protein abundance (concentration: 0.1mM): 1.04 ± 0.058
NP40-soluble protein abundance (concentration: 0.5mM): 1.01 ± 0.097
NP40-soluble protein abundance (concentration: 1mM): 0.973 ± 0.048
NP40-soluble protein abundance (concentration: 2mM): 0.975 ± 0.028
NP40-soluble protein abundance (concentration: 4mM): 0.957 ± 0.028
NP40-soluble protein abundance (concentration: 6mM): 0.973 ± 0.044
NP40-soluble protein abundance (concentration: 8mM): 1.02 ± 0.068
NP40-soluble protein abundance (concentration: 10mM): 0.889 ± 0.024

A0A096LNZ9|A0A096LPJ4|P05161 (UniProt P05161)
Chain of UniProt P05161 (P05161 whole entry, one chain of several): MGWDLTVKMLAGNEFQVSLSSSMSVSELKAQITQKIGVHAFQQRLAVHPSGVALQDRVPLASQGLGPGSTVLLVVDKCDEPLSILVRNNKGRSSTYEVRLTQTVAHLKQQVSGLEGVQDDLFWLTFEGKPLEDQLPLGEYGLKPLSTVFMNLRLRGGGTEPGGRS
NP40-soluble protein abundance (concentration: 0.1mM): 0.9514 ± 0.0057
NP40-soluble protein abundance (concentration: 0.5mM): 0.961 ± 0.023
NP40-soluble protein abundance (concentration: 1mM): 0.899 ± 0.019
NP40-soluble protein abundance (concentration: 2mM): 0.888 ± 0.02
NP40-soluble protein abundance (concentration: 4mM): 0.869 ± 0.026
NP40-soluble protein abundance (concentration: 6mM): 0.885 ± 0.035
NP40-soluble protein abundance (concentration: 8mM): 0.83 ± 0.034
NP40-soluble protein abundance (concentration: 10mM): 0.836 ± 0.034

F5H269|Q9Y485 (UniProt Q9Y485)
Chain of UniProt Q9Y485 (Q9Y485 whole entry, one chain of several): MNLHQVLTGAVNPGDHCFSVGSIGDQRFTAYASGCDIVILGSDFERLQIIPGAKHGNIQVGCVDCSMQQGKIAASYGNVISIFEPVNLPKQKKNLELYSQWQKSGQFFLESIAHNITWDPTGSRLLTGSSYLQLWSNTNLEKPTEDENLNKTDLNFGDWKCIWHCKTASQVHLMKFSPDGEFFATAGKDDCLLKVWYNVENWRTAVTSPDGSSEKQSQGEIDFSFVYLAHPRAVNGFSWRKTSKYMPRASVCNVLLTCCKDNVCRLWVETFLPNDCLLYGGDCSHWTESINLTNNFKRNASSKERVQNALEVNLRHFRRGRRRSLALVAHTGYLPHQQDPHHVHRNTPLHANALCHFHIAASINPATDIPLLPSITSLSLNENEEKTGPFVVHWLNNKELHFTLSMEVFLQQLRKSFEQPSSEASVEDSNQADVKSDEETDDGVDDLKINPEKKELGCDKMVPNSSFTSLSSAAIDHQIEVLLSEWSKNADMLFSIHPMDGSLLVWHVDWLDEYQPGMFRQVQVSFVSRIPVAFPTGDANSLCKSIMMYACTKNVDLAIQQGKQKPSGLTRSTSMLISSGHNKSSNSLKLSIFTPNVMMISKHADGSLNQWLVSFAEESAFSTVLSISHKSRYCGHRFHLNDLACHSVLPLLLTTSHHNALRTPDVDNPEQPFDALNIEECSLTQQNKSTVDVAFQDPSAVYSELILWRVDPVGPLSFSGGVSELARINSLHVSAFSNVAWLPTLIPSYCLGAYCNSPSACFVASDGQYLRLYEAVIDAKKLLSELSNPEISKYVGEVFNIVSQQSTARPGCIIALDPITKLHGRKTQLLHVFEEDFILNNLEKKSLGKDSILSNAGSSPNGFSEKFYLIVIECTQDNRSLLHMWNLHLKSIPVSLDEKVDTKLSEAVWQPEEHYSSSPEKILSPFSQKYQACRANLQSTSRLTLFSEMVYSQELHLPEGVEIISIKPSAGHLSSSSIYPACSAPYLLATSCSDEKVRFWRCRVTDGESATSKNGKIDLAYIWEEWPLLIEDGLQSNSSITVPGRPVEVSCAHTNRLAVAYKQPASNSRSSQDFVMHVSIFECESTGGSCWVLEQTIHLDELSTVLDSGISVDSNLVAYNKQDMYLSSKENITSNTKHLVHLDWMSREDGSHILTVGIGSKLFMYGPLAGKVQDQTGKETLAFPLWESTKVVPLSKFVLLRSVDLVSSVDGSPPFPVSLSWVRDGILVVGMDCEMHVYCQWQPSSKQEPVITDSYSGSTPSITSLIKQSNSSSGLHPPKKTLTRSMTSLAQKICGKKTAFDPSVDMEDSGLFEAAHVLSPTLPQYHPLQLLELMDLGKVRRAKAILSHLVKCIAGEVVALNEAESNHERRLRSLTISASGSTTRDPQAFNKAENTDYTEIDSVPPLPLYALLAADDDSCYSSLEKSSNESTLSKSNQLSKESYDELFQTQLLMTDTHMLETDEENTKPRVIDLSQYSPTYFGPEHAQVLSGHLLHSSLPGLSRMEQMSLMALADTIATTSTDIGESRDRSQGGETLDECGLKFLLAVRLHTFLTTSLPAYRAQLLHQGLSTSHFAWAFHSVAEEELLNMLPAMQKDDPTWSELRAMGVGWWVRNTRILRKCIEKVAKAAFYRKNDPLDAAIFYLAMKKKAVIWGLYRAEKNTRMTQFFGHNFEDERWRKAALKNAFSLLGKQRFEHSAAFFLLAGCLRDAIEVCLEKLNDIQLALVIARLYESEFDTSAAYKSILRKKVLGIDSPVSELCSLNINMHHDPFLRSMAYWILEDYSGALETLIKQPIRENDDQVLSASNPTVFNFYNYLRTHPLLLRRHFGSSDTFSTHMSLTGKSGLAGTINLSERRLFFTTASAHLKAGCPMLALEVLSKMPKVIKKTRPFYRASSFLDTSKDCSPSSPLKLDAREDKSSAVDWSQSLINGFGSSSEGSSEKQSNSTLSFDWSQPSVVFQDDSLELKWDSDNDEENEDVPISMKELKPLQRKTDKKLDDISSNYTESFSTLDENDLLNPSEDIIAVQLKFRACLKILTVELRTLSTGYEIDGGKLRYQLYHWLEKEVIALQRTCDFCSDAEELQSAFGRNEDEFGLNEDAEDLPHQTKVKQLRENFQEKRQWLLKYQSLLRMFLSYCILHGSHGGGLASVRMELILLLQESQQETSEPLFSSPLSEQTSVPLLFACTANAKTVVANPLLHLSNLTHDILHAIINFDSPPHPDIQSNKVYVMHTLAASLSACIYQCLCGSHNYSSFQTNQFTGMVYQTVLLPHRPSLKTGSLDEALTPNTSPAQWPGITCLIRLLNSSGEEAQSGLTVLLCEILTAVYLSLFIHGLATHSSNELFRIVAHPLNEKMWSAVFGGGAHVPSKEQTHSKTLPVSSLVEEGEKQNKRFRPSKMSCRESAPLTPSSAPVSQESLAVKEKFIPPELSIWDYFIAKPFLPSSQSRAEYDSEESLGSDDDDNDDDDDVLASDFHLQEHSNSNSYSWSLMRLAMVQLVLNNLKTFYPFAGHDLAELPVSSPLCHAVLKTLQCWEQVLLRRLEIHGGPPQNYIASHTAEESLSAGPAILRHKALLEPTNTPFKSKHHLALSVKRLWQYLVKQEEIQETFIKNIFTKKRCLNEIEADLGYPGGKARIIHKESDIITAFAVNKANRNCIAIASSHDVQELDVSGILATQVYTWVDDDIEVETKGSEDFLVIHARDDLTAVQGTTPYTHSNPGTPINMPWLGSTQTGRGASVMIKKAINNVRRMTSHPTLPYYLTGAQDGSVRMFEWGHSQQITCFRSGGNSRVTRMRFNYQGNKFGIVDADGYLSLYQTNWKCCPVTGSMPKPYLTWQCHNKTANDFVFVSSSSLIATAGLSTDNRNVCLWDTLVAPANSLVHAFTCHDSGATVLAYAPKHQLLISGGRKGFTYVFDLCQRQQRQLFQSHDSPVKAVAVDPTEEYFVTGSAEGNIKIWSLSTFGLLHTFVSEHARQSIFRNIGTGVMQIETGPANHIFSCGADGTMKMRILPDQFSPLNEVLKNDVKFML
NP40-soluble protein abundance (concentration: 0.1mM): 0.991 ± 0.013
NP40-soluble protein abundance (concentration: 0.5mM): 1.11 ± 0.081
NP40-soluble protein abundance (concentration: 1mM): 1.05 ± 0.096
NP40-soluble protein abundance (concentration: 2mM): 1.01 ± 0.087
NP40-soluble protein abundance (concentration: 4mM): 1.04 ± 0.09
NP40-soluble protein abundance (concentration: 6mM): 1.06 ± 0.088
NP40-soluble protein abundance (concentration: 8mM): 1.12 ± 0.15
NP40-soluble protein abundance (concentration: 10mM): 1.11 ± 0.11

G5E953|Q13615|Q13615-2|Q13615-3 (UniProt Q13615)
NP40-soluble protein abundance (concentration: 0.1mM): 1.01 ± 0.036
NP40-soluble protein abundance (concentration: 0.5mM): 0.987 ± 0.04
NP40-soluble protein abundance (concentration: 1mM): 0.978 ± 0.063
NP40-soluble protein abundance (concentration: 2mM): 0.953 ± 0.034
NP40-soluble protein abundance (concentration: 4mM): 0.976 ± 0.045
NP40-soluble protein abundance (concentration: 6mM): 0.963 ± 0.065
NP40-soluble protein abundance (concentration: 8mM): 1 ± 0.042
NP40-soluble protein abundance (concentration: 10mM): 0.971 ± 0.028

E9PEN0|Q8WYH8|Q8WYH8-2 (UniProt Q8WYH8)
NP40-soluble protein abundance (concentration: 0.1mM): 1.1 ± 0.098
NP40-soluble protein abundance (concentration: 0.5mM): 1.07 ± 0.16
NP40-soluble protein abundance (concentration: 1mM): 1.26 ± 0.41
NP40-soluble protein abundance (concentration: 2mM): 1.19 ± 0.26
NP40-soluble protein abundance (concentration: 4mM): 1.33 ± 0.3
NP40-soluble protein abundance (concentration: 6mM): 1.5 ± 0.35
NP40-soluble protein abundance (concentration: 8mM): 1.48 ± 0.39
NP40-soluble protein abundance (concentration: 10mM): 2 ± 0.59

A0A5E8|Q99501|C9JFI0 (UniProt Q99501)
NP40-soluble protein abundance (concentration: 0.1mM): 1.12 ± 0.09
NP40-soluble protein abundance (concentration: 0.5mM): 1.17 ± 0.18
NP40-soluble protein abundance (concentration: 1mM): 1.21 ± 0.1
NP40-soluble protein abundance (concentration: 2mM): 1.3 ± 0.15
NP40-soluble protein abundance (concentration: 4mM): 1.3 ± 0.086
NP40-soluble protein abundance (concentration: 6mM): 1.37 ± 0.075
NP40-soluble protein abundance (concentration: 8mM): 1.46 ± 0.035
NP40-soluble protein abundance (concentration: 10mM): 1.38 ± 0.078

B1AMW1|P19256|P19256-2|P19256-3 (UniProt P19256)
Chain of UniProt P19256 (P19256 whole entry, one chain of several): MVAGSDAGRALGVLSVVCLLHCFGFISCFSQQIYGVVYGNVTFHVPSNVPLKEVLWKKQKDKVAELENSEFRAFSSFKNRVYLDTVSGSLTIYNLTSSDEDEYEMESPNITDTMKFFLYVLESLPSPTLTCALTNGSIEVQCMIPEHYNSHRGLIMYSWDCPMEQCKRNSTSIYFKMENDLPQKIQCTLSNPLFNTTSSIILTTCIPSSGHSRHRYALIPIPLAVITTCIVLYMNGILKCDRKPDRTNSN
NP40-soluble protein abundance (concentration: 0.1mM): 0.879 ± 0.05
NP40-soluble protein abundance (concentration: 0.5mM): 0.937 ± 0.095
NP40-soluble protein abundance (concentration: 1mM): 0.973 ± 0.11
NP40-soluble protein abundance (concentration: 2mM): 0.915 ± 0.064
NP40-soluble protein abundance (concentration: 4mM): 0.979 ± 0.038
NP40-soluble protein abundance (concentration: 6mM): 1.03 ± 0.088
NP40-soluble protein abundance (concentration: 8mM): 0.952 ± 0.036
NP40-soluble protein abundance (concentration: 10mM): 0.958 ± 0.047

B4DZG1|Q9Y483|Q9Y483-3|Q96G26|Q9Y483-2|Q9Y483-4 (UniProt Q9Y483)
Chain of UniProt Q9Y483 (Q9Y483 whole entry, one chain of several): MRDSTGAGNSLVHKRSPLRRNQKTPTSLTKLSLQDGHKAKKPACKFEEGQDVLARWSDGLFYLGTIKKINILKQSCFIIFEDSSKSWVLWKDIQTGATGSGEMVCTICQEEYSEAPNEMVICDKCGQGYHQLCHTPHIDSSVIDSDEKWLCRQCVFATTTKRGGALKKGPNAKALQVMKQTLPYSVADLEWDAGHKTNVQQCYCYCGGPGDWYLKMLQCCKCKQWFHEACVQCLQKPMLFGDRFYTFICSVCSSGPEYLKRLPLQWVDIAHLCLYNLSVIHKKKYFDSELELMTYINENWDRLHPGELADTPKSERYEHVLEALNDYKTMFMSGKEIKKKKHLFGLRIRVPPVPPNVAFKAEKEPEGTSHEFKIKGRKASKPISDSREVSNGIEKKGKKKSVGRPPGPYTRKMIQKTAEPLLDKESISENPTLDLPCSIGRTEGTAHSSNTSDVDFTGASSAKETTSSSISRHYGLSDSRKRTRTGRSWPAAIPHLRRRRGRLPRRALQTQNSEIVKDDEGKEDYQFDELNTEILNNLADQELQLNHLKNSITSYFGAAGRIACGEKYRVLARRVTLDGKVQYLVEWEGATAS
NP40-soluble protein abundance (concentration: 0.1mM): 1.11 ± 0.061
NP40-soluble protein abundance (concentration: 0.5mM): 1.09 ± 0.032
NP40-soluble protein abundance (concentration: 1mM): 1.16 ± 0.044
NP40-soluble protein abundance (concentration: 2mM): 1.26 ± 0.074
NP40-soluble protein abundance (concentration: 4mM): 1.4 ± 0.068
NP40-soluble protein abundance (concentration: 6mM): 1.45 ± 0.095
NP40-soluble protein abundance (concentration: 8mM): 1.64 ± 0.2
NP40-soluble protein abundance (concentration: 10mM): 1.78 ± 0.18

B4DTS2|Q9BZL6 (UniProt Q9BZL6)
NP40-soluble protein abundance (concentration: 0.1mM): 1.02 ± 0.021
NP40-soluble protein abundance (concentration: 0.5mM): 1.04 ± 0.034
NP40-soluble protein abundance (concentration: 1mM): 0.992 ± 0.053
NP40-soluble protein abundance (concentration: 2mM): 1.02 ± 0.055
NP40-soluble protein abundance (concentration: 4mM): 1 ± 0.059
NP40-soluble protein abundance (concentration: 6mM): 0.97 ± 0.031
NP40-soluble protein abundance (concentration: 8mM): 0.946 ± 0.045
NP40-soluble protein abundance (concentration: 10mM): 0.946 ± 0.033

D6R938|E9PBG7|E9PF82|Q13557|Q13557-10|Q13557-11|Q13557-12|Q13557-3|Q13557-4|Q13557-5|Q13557-6|Q13557-8|Q13557-9 (UniProt Q13557)
NP40-soluble protein abundance (concentration: 0.1mM): 1 ± 0.11
NP40-soluble protein abundance (concentration: 0.5mM): 1.04 ± 0.14
NP40-soluble protein abundance (concentration: 1mM): 1.07 ± 0.14
NP40-soluble protein abundance (concentration: 2mM): 1.08 ± 0.15
NP40-soluble protein abundance (concentration: 4mM): 1.1 ± 0.1
NP40-soluble protein abundance (concentration: 6mM): 1.13 ± 0.1
NP40-soluble protein abundance (concentration: 8mM): 1.09 ± 0.17
NP40-soluble protein abundance (concentration: 10mM): 1.14 ± 0.14

C9J8R4|C9JVE2|Q96GG9 (UniProt Q96GG9)
Chain of UniProt Q96GG9 (Q96GG9 whole entry, looked up, one chain of several): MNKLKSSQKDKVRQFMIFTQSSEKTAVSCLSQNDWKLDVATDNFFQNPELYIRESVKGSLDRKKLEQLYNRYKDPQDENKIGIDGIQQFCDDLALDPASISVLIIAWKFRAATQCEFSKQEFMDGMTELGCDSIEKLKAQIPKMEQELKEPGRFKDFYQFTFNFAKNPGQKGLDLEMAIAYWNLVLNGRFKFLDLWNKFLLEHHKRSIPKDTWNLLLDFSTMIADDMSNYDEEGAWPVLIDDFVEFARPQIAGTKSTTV
NP40-soluble protein abundance (concentration: 0.1mM): 0.935 ± 0.042
NP40-soluble protein abundance (concentration: 0.5mM): 0.919 ± 0.034
NP40-soluble protein abundance (concentration: 1mM): 0.903 ± 0.049
NP40-soluble protein abundance (concentration: 2mM): 0.889 ± 0.072
NP40-soluble protein abundance (concentration: 4mM): 0.867 ± 0.048
NP40-soluble protein abundance (concentration: 6mM): 0.87 ± 0.044
NP40-soluble protein abundance (concentration: 8mM): 0.842 ± 0.077
NP40-soluble protein abundance (concentration: 10mM): 0.84 ± 0.084

A0A087WWS1|Q96FV9 (UniProt Q96FV9)
NP40-soluble protein abundance (concentration: 0.1mM): 1.1 ± 0.016
NP40-soluble protein abundance (concentration: 0.5mM): 1.24 ± 0.086
NP40-soluble protein abundance (concentration: 1mM): 1.41 ± 0.19
NP40-soluble protein abundance (concentration: 2mM): 1.76 ± 0.41
NP40-soluble protein abundance (concentration: 4mM): 2.08 ± 0.62
NP40-soluble protein abundance (concentration: 6mM): 2.26 ± 0.76
NP40-soluble protein abundance (concentration: 8mM): 2.37 ± 0.83
NP40-soluble protein abundance (concentration: 10mM): 2.4 ± 0.91

H0Y362|Q8NEW0 (UniProt Q8NEW0)
Chain of UniProt Q8NEW0 (Q8NEW0 whole entry, one chain of several): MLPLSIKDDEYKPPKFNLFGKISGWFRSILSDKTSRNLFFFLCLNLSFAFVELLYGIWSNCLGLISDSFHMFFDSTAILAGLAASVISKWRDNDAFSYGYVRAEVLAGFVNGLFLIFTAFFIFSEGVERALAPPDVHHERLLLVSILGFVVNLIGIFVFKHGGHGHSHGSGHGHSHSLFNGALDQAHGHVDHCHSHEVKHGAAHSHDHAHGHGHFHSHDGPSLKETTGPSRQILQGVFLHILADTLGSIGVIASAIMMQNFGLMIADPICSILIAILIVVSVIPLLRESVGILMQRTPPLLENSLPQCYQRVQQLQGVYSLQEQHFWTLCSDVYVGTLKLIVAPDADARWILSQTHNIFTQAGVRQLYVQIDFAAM
NP40-soluble protein abundance (concentration: 0.1mM): 1.21 ± 0.043
NP40-soluble protein abundance (concentration: 0.5mM): 1.14 ± 0.018
NP40-soluble protein abundance (concentration: 1mM): 1.14 ± 0.026
NP40-soluble protein abundance (concentration: 2mM): 1.13 ± 0.1
NP40-soluble protein abundance (concentration: 4mM): 1.05 ± 0.062
NP40-soluble protein abundance (concentration: 6mM): 1.05 ± 0.11
NP40-soluble protein abundance (concentration: 8mM): 1.04 ± 0.055
NP40-soluble protein abundance (concentration: 10mM): 0.959 ± 0.013

E7EPN9|Q9Y520|Q9Y520-4|Q9Y520-5|Q9Y520-7 (UniProt Q9Y520)
NP40-soluble protein abundance (concentration: 0.1mM): 1.01 ± 0.02
NP40-soluble protein abundance (concentration: 0.5mM): 1.01 ± 0.054
NP40-soluble protein abundance (concentration: 1mM): 1.1 ± 0.063
NP40-soluble protein abundance (concentration: 2mM): 1.14 ± 0.073
NP40-soluble protein abundance (concentration: 4mM): 1.24 ± 0.057
NP40-soluble protein abundance (concentration: 6mM): 1.36 ± 0.075
NP40-soluble protein abundance (concentration: 8mM): 1.53 ± 0.14
NP40-soluble protein abundance (concentration: 10mM): 1.7 ± 0.2

B1AMU7|Q9Y3B2 (UniProt Q9Y3B2)
Chain of UniProt Q9Y3B2 (Q9Y3B2 whole entry, one chain of several): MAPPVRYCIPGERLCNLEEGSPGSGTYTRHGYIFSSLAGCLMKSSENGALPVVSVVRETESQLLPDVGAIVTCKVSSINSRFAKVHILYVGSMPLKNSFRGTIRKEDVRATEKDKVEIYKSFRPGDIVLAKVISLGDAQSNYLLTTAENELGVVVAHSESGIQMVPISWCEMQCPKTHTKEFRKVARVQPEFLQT
NP40-soluble protein abundance (concentration: 0.1mM): 1.02 ± 0.037
NP40-soluble protein abundance (concentration: 0.5mM): 1.07 ± 0.04
NP40-soluble protein abundance (concentration: 1mM): 1.01 ± 0.056
NP40-soluble protein abundance (concentration: 2mM): 1.1 ± 0.11
NP40-soluble protein abundance (concentration: 4mM): 1.18 ± 0.11
NP40-soluble protein abundance (concentration: 6mM): 1.22 ± 0.12
NP40-soluble protein abundance (concentration: 8mM): 1.17 ± 0.062
NP40-soluble protein abundance (concentration: 10mM): 1.18 ± 0.068

A0A0B4J1R7|Q96B45 (UniProt Q96B45)
Chain of UniProt Q96B45 (Q96B45 whole entry, looked up, one chain of several): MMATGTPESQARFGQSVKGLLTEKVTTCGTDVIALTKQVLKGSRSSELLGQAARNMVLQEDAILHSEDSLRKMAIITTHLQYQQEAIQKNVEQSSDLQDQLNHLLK
NP40-soluble protein abundance (concentration: 0.1mM): 0.918 ± 0.15
NP40-soluble protein abundance (concentration: 0.5mM): 0.977 ± 0.18
NP40-soluble protein abundance (concentration: 1mM): 1.02 ± 0.17
NP40-soluble protein abundance (concentration: 2mM): 1.09 ± 0.11
NP40-soluble protein abundance (concentration: 4mM): 1.09 ± 0.24
NP40-soluble protein abundance (concentration: 6mM): 1 ± 0.19
NP40-soluble protein abundance (concentration: 8mM): 1.02 ± 0.12
NP40-soluble protein abundance (concentration: 10mM): 1.06 ± 0.18
